Here are results for 14 compounds from PubChem BioAssay.

Assay [1] in a line: anti-His antibody binders, primary screen, artefact control for SMM control protein annotation, biochemical, small-molecule microarray, 635 nm fluorescence (AID 1128).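 Also: score merges feature fluorescence with signal-to-noise for each printed compound spot.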 Conditions: anti-His Alexa647 antibody binding, higher = more signal.
Assay [2] deals with Human papillomavirus type 1a E7 protein (residues 1-88). Kind of assay: HPV1a E7 small-molecule binders, primary screen, biochemical, small-molecule microarray, residues 1-88, 635 nm (AID 1129). Conditions: small-molecule microarray binding, fluorescence 635 nm; higher = more signal.
In assay [3] the target is Focal adhesion kinase 1 (Homo sapiens) (UniProt Q05397). Kind of assay: small-molecule microarray binders of FAK, primary screen, biochemical, 635/667 nm fluorescence, BSA, DTT (AID 1130).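 Also: composite of spot emission at 667 nm and signal to noise over triplicate slides.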 Conditions: PTK2 binding, 635 nm fluorescence, higher = more signal.
Focal adhesion kinase 1 (Homo sapiens), sequence (Q05397 whole entry, looked up): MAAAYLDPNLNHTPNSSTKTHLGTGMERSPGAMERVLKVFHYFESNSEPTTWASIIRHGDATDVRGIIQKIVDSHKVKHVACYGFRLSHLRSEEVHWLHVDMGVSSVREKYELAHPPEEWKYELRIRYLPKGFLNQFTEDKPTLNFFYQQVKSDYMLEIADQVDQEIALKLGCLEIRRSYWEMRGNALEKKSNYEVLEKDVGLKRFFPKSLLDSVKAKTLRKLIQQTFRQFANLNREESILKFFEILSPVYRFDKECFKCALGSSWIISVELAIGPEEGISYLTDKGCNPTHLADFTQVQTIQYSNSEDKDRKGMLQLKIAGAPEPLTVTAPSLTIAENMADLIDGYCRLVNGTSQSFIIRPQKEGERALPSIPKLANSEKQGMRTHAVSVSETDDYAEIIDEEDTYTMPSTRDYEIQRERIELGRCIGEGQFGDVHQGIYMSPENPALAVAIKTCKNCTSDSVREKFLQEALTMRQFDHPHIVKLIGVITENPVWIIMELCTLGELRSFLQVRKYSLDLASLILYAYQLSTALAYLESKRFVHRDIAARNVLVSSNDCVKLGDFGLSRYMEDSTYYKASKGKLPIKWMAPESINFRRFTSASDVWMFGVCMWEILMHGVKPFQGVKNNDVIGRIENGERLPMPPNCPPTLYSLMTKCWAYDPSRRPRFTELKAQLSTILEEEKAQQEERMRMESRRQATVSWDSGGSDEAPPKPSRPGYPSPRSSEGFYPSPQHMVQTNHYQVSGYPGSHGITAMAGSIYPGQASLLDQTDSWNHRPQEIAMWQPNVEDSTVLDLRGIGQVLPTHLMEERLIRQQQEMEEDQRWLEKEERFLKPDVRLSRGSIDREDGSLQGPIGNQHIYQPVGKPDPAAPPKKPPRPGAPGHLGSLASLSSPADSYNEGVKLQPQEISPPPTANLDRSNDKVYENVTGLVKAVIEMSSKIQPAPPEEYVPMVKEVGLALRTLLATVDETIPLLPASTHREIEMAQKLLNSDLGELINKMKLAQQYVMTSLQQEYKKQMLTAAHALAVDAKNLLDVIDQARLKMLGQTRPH
The subject of assay [4] is Fibrinogen (Alexa647-labelled). The assay is described as follows: fibrinogen binders on compound microarrays, profiling panel, artefact control for SMM control-protein annotation, biochemical, small-molecule microarray, 635/667 nm fluorescence (AID 1131).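 Also: z-score merges 667 nm fluorescence with per-spot signal-to-noise over triplicate slides.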 Conditions: fibrinogen-A647 binding fluorescence, higher = more signal.
Assay [5] deals with Follistatin (Homo sapiens) (UniProt P19883). Kind of assay: follistatin binders on small-molecule microarrays, primary screen, biochemical, small-molecule microarray, 635/667 nm fluorescence (AID 1132). Conditions: FST binding, 635 nm fluorescence, higher = more signal.
Follistatin (Homo sapiens), sequence (P19883 whole entry, looked up): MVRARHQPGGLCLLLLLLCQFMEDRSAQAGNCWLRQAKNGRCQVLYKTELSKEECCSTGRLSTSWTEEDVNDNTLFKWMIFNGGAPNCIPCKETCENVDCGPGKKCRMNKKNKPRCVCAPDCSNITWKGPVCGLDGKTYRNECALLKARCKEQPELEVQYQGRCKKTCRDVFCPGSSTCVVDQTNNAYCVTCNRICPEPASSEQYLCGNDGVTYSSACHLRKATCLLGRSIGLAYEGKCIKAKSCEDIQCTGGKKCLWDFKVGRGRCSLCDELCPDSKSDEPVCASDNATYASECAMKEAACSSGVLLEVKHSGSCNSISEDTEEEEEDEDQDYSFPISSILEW
In assay [6] the target is Fibroblast growth factor 2 (Homo sapiens) (UniProt P09038). Kind of assay: FGF2 binders on small-molecule microarrays, primary screen, biochemical, small-molecule microarray, 635/667 nm fluorescence (AID 1133). Conditions: small-molecule microarray binding, FGF2, fluorescence 635/667; higher = more signal.
Fibroblast growth factor 2 (Homo sapiens), sequence (P09038 whole entry, looked up): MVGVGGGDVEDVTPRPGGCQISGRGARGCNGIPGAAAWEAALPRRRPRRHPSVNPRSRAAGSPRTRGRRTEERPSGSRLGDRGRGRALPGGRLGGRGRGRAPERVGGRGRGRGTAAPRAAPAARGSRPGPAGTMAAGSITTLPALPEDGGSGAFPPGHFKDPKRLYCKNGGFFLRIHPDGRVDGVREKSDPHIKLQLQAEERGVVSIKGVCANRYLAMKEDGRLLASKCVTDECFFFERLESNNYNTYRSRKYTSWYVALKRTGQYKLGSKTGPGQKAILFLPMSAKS
Assay [7] can be described thus: mitochondrial membrane potential change in A549 cells, profiling panel, cell-based, JC-1 fluorescence, basal, 24 h, 100 nL (AID 1138).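 Also: A549 lung adenocarcinoma cells under basal conditions with no added stimulus; test concentration not given here.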 Conditions: higher = more signal.
The subject of another assay is Lefty1. Kind of assay: Lefty1 binders on small-molecule microarrays, primary screen, biochemical, small-molecule microarray, 635/667 nm fluorescence (AID 1139). Conditions: small-molecule microarray binding, fluorescence 635/667; higher = more signal.
In assay [8] the test system is wheat germ agglutinin (Triticum aestivum), Alexa647-labelled. Kind of assay: wheat germ agglutinin binders on compound microarrays, profiling panel, artefact control for SMM control-protein annotation, biochemical, small-molecule microarray, 635/667 nm fluorescence (AID 1140).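 Also: score merges 667 nm feature emission with signal to noise over triplicate slides.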 Conditions: WGA-A647 binding, 635 nm fluorescence, higher = more signal.
The target in assay [9] is Luciferin 4-monooxygenase (Photinus pyralis) (UniProt P08659). Kind of assay: firefly luciferase enzyme inhibitors, primary screen, biochemical, luminescence, purified enzyme, 2006 set (AID 1141).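 Also: cell-free assay with purified firefly luciferase at 100 ng per well in PBS; test concentration not given here.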 Conditions: SteadyGlo luminescence, 30 min, higher = more signal, called active from +8 up or from −8 down.
Luciferin 4-monooxygenase (Photinus pyralis), sequence (P08659 whole entry, looked up): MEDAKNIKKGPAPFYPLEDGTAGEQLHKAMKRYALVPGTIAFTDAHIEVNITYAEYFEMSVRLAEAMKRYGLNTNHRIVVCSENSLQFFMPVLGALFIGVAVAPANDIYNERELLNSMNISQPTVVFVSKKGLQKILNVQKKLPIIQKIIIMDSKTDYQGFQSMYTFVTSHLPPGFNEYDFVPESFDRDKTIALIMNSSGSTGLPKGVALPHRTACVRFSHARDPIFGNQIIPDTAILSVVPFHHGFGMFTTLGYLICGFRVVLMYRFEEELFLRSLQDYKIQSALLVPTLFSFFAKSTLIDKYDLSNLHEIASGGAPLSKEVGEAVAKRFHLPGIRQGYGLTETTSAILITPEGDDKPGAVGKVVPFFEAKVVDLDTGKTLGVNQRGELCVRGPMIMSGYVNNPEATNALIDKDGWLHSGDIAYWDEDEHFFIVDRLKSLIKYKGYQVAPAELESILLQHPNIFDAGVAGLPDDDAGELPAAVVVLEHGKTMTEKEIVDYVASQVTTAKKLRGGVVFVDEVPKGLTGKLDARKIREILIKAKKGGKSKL

The source made the active and inactive calls.

Regarding `O=C1[C@@H]2[C@@H](CC(COc3ccccc3)=C([C@H](O)CCc3ccccc3)[C@@H]2CO)C(=O)N1Cc1ccccc1`, the composite z-score in assay [1] is 1.71; in assay [2] it was 0.332; in [3], 1.2; in assay [4], 0.724; in assay [5] it was 0.561; in [6], 0.175. The composite z-score with Lefty1 was determined as 0.715; in [8], 0.124. Further, the z-score in assay [7] is 2.07; in assay [9], -0.172 (inactive).

In the case of `CCCCC(O)C1C=CC2C(=O)N(c3ccccc3)C(=O)C2N1Nc1ccccc1` (stereo not given), the composite z-score was 0.781 in [1]; 1.14 in assay [2]; 0.438 in assay [3]; 0.543 in [4]; -0.0278 in [5]; -1.26 in [6]. Moreover, the composite z-score was determined as 0.173 in the assay on Lefty1 and 1.17 in assay [8]. For the same compound, the z-score was 0.656 in assay [7] and 0.438 (inactive) in assay [9].

Turning to `N#Cc1ccc(C(O)C2C=CC3C(=O)NC(=O)C3N2Nc2ccc(Cl)cc2Cl)cc1` (stereo not given), the composite z-score was 0.299 in [1]; 0.534 in assay [2]; 0.352 in assay [3]; 0.732 in [4]; -0.0644 in [5]; -0.164 in assay [6]. Also, the composite z-score was -0.781 with Lefty1 and 1.08 in assay [8]. Besides, the z-score was 1.28 in [7] and 0.293 (inactive) in [9].

Take `CCCCN1CC=CC23O[C@@H]4/C=C\CCCOC(=O)C4[C@H]2C(=O)N(C(CO)C(C)C)[C@@H]3C1=O` (stereo not given in full): the composite z-score in assay [1] is 0.0807; in [2] it was -0.654; in assay [3], -0.192; in assay [4], -0.458; in assay [5] it was 0.0549; in [6] it was 0.0877. The composite z-score is 0.249 in the assay on Lefty1 and -0.0096 in assay [8]. Besides, the z-score in [7] is -0.455; in assay [9], -0.0573 (inactive).

For `COCCOC(=O)N1C(=O)[C@@]2(c3cc(C#CCC(C(=O)OC)C(=O)OC)ccc31)[C@H](C(=O)Nc1nc3ccccc3s1)[C@H]1C(=O)O[C@H](c3ccccc3)[C@H](c3ccccc3)N1[C@@H]2c1ccc(OCCO)cc1`, the composite z-score in assay [1] was determined as 2.33; in assay [2], 0.988; in [3] it was 0.35; in assay [4], 0.746; in [5] it was 1.39; in assay [6], 1.79. Also, the composite z-score with Lefty1 was found to be 1.64; in [8], 0.44. In addition, the z-score is -2.33 in [7] and -4.07 (inactive) in assay [9].

Turning to `C[N+](C)(C)CCCCNC(=O)[C@H]1C[C@H]2C(=O)N[C@@H](Cc3ccccc3)C(=O)N2[C@H]1c1cccc(OCCO)c1`, the composite z-score came out at 2.93 in [1]; 0.566 in assay [2]; 0.193 in assay [3]; 0.578 in [4]; 1.48 in assay [5]; 1.87 in [6]. Further, the composite z-score in the assay on Lefty1 was 1.69; in assay [8], -0.4. For the same compound, the z-score in assay [7] is -0.243; in [9], -0.598 (inactive).

`CN(C)CCCC[C@@H]1NC(=O)[C@@H]2C[C@H](C(=O)NCCCCCCNC(=O)CS)[C@H](c3ccc(O)cc3)N2C1=O`: the composite z-score in assay [1] was 2.26; in assay [2], 0.91; in assay [3], 0.335; in assay [4], 0.767; in assay [5] it was 1.31; in [6], 1.87. The composite z-score in the assay with Lefty1 was 1.38; in assay [8], -0.204. The z-score in assay [7] was -0.15; in assay [9], -0.25 (inactive).

For `C=CC[C@@]1(C(=O)OC)N=C(c2ccc(OCCCO)cc2)O[C@@H]1c1ccccc1N=[N+]=[N-]`, the composite z-score in assay [1] was found to be 2.37; in assay [2], 1.24; in assay [3] it was 0.568; in assay [4], 0.159; in [5] it was 1.41; in assay [6], 1.66. The figures for the composite z-score (in the assay on Lefty1; in [8]) were 0.53 and 0.874, respectively. In addition, the figures for the z-score in assay [7] and in [9] were 0.311 and -6.39 (inactive), respectively.

Take `COC(=O)C(CC#Cc1ccc2c(c1)[C@]1(C(=O)N2)[C@H](c2ccc(OCCO)cc2)N2[C@H](c3ccccc3)[C@H](c3ccccc3)OC(=O)[C@H]2[C@@H]1C(=O)N1CCCCCCC1)C(=O)OC`: the composite z-score came out at 2.65 in [1]; 1.17 in assay [2]; 2.67 in [3]; 0.68 in assay [4]; 1.45 in assay [5]; 0.724 in assay [6]. Further, the composite z-score with Lefty1 is 1.24; in assay [8] it was 1.46. Besides, the z-score was -1.39 in assay [7] and -0.596 (inactive) in [9].

As to `O=C(NCC(O)CO)[C@@]1(CCS(=O)(=O)c2ccccc2)N=C(c2ccc(OCCCO)cc2)O[C@H]1c1ccccc1` (stereo not given in full), the composite z-score in assay [1] is 1.9; in assay [2], 1.23; in [3], 1.38; in assay [4], 0.993; in assay [5], 1.33; in assay [6], -0.0831. Besides, the figures for the composite z-score (with Lefty1; in assay [8]) were -1.02 and 0.762, respectively. The z-score is -0.503 in [7] and -0.845 (inactive) in assay [9].

As for `C=CC[C@@]1(C(=O)N(C)C)N=C(c2ccc(OCCCO)cc2)O[C@@H]1c1ccccc1CN=[N+]=[N-]`, the composite z-score in [1] amounted to 2.69; in assay [2] it was 1.22; in assay [3] it was 0.188; in assay [4] it was 0.985; in [5], 1.36; in [6] it was 1.83. The composite z-score stood at 0.561 in the assay on Lefty1 and 1.12 in assay [8]. In addition, the z-score in assay [7] was 3.32; in [9], -0.84 (inactive).

`C=CCOC(=O)[C@@H]1[C@H]2C(=O)O[C@H](c3ccccc3)[C@H](c3ccccc3)N2[C@H](c2ccc(OCCOC(=O)[C@H]3C[C@H]4C(=O)NCC(=O)N4[C@H]3c3cccc(OCCO)c3)cc2)[C@@]12C(=O)Nc1ccc(I)cc12`: the composite z-score in assay [1] was 2.5; in [2], 1.19; in assay [3], 0.919; in [4], 0.438; in assay [5], 1.38; in [6], 1.64. The composite z-score in the assay on Lefty1 stood at 1.34; in [8] it was 0.734. Moreover, the z-score is -1.09 in [7] and -1.06 (inactive) in assay [9].

As to `COC(=O)[C@@]1(Cc2ccccc2)[C@H]2c3cc(C(=O)N(C)C)n(Cc4ccc(S(C)(=O)=O)cc4)c3C[C@H]2CN1C(=O)c1ccccc1`, the composite z-score is 3.21 in assay [1]; 0.884 in assay [2]; 1.31 in assay [3]; 0.989 in assay [4]; -0.0741 in assay [5]; -0.277 in assay [6]. Besides, the composite z-score in the assay with Lefty1 is -0.367; in assay [8] it was 1.13. The figures for the z-score in assay [7] and in assay [9] were -0.699 and 1.6 (inactive), respectively.

As for `COC(=O)C[C@H]1O[C@@]2(C[C@@H]1[Si](C)(C)C)C(=O)N(C)c1ccccc12`, the composite z-score was 0.324 in [1]; 0.643 in assay [2]; -0.203 in assay [3]; 0.78 in [4]; 0.501 in assay [5]; 0.0172 in [6]. Further, the composite z-score in the assay on Lefty1 was found to be 0.453; in [8], 0.0729. Besides, the z-score in [7] is 1.63; in assay [9], -1.85 (inactive).
